The nature of assay [1]: qHTS assay to identify small molecule antagonists of the sonic hedgehog signaling (Shh) pathway (AID 1259369). Further: nearly all actives have a fitted effect of over 45% in size. Further: potency means the concentration at half of the fitted maximal effect. The essentials:
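Read-out is luminescence from a firefly luciferase gene controlled by the Gli1 response element, in 3T3Gli1-Luc cells pre-incubated 4hr then exposed to compounds and conditioned medium for 24hr.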
(In general: Quantitative high-throughput screening tests each substance at several concentrations.)

Assay [2] has as its target Estrogen receptor beta (Homo sapiens) (UniProt Q92731). The experiment in a line: qHTS assay to identify small molecule agonists of the estrogen receptor beta (ER-beta) signaling pathway (AID 1259377; active means well fitted activation curve with a large enough effect in the signal ratio in the repeat runs, not every such curve was filed as active; the % refers to the signal ratio; further: potency means the concentration at half of the fitted maximal effect). The essentials:
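Beta-lactamase reporter readout: fluorescence of LiveBLAzer B/G FRET substrate after 2 h at room temperature, following 16 h compound treatment of ER-beta-UAS-bla HEK293T cells at 37C in 2% charcoal-stripped FBS medium.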

Assay [3] is described as follows: qHTS assay to identify small molecule agonists of the androgen receptor (AR) signaling pathway in the presence of an antagonist - cell viability counter screen (AID 1259379; active means well fitted curve in the direction sought with a large enough effect in the repeat runs; an effect the other way counts as inactive or inconclusive; further: nearly all actives have a fitted effect of over 25% in size; further: potency means the concentration at half of the fitted maximal effect;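 on activity change, negative = cytotoxicity: MDA-kb2 human breast cancer cells carrying an MMTV luciferase reporter; series mostly up to about 92 µM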). An outline of the steps:
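Each compound was tested at 15 concentrations on MDA-kb2 cells in the presence of 3.0uM nilutamide. Viability was measured by CellTiter-Fluor fluorescence after a 16 hr incubation at 37C in a CO2-free atmosphere.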

Assay [4] in a line: qHTS assay to identify small molecule agonists of the estrogen receptor beta (ER-beta) signaling pathway - cell viability counter screen (AID 1259380; active means well fitted curve in the direction sought with a large enough effect in the repeat runs; an effect the other way counts as inactive or inconclusive; further: nearly all actives have a fitted effect of over 30% in size; further: potency means the concentration at half of the fitted maximal effect). An outline of the steps: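 Compounds dissolved in DMSO were pin-transferred onto ER-beta-UAS-bla HEK293T cells that had settled 6 hr, and exposure ran 16 hr at 37C. Following the reporter read, CellTiter-Glo luminescence after 30 min at room temperature indicated cytotoxicity.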

Assay [5] in a line: qHTS assay to identify small molecule antagonists of the estrogen receptor beta (ER-beta) signaling pathway - cell viability counter screen (AID 1259382; active means well fitted curve in the direction sought with a large enough effect in the repeat runs; an effect the other way counts as inactive or inconclusive; further: nearly all actives have a fitted effect of over 55% in size; further: potency means the concentration at half of the fitted maximal effect;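 on activity change, negative = cytotoxicity: HEK293T cells carrying ER-beta-UAS-bla reporter stimulated with estradiol; series mostly up to about 92 µM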). An outline of the steps: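 CellTiter-Glo ATP luminescence measured after the LiveBLAzer read in the same wells; ER-beta-UAS-bla HEK293T cells, 16 hr compound treatment with 1nM 17-beta-estradiol agonist at 37C, 5% CO2.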
Assay [6] concerns the target Estrogen receptor (Homo sapiens) (UniProt P03372). The experiment in a line: qHTS assay to identify small molecule agonists of the estrogen receptor alpha (ER-alpha) signaling pathway in the presence of an antagonist (AID 1259383). Further: nearly all actives have a fitted effect of over 15% in size. Further: potency means the concentration at half of the fitted maximal effect. On activation: top concentration of the series differs between compounds. The essentials:
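Luminescent ERE-luciferase reporter, VM7Luc4E2 cells (endogenous ER-alpha); 10.0nM ICI-182,780 final; 15-point compound titration; 22hr at 37C; ONE-Glo, 30min RT.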

Assay [7] can be described thus: qHTS assay to identify small molecule agonists or antagonists of the thyroid stimulating hormone receptor (TSHR) signaling pathway - wild type cell line counter screen (AID 1259384). An outline of the steps: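 Counter screen in untransfected Hek293: compounds (15-point titration, triplicate) plus phosphodiesterase inhibitor Ro20-1724 added after 18 h plating; 30 min RT. Intracellular cAMP via competitive d2/cryptate immunoassay, 1 h incubation.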

Assay [8] has as its target Estrogen receptor beta (Homo sapiens) (UniProt Q92731). Description: qHTS assay to identify small molecule antagonists of the estrogen receptor beta (ER-beta) signaling pathway (AID 1259378; active means well fitted inhibition curve with a large enough effect in the signal ratio in the repeat runs, not every such curve was filed as active; the % refers to the signal ratio; further: potency means the concentration at half of the fitted maximal effect). The essentials:
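Antagonist mode: compounds added to beta-lactamase reporter HEK293T ER-beta-UAS cells stimulated with E2 (1nM final), 16 hr at 37C. LiveBLAzer B/G FRET substrate, 2 hours room temperature, fluorescence read-out.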

Assay [9] deals with Androgen receptor (Homo sapiens) (UniProt P10275). The experiment in a line: qHTS assay to identify small molecule agonists of the androgen receptor (AR) signaling pathway in the presence of an antagonist (AID 1259381). Further: nearly all actives have a fitted effect of over 15% in size. Further: potency means the concentration at half of the fitted maximal effect. An outline of the steps: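 Plated MDA-kb2 cells (3,000/well) were pre-incubated 5hr, given nilutamide (3.0uM final) or buffer, then dosed with compounds in DMSO at 15 concentrations. Luciferase activity was quantified by luminescence after 16hr at 37C.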
Androgen receptor (Homo sapiens), sequence (P10275 whole entry, looked up): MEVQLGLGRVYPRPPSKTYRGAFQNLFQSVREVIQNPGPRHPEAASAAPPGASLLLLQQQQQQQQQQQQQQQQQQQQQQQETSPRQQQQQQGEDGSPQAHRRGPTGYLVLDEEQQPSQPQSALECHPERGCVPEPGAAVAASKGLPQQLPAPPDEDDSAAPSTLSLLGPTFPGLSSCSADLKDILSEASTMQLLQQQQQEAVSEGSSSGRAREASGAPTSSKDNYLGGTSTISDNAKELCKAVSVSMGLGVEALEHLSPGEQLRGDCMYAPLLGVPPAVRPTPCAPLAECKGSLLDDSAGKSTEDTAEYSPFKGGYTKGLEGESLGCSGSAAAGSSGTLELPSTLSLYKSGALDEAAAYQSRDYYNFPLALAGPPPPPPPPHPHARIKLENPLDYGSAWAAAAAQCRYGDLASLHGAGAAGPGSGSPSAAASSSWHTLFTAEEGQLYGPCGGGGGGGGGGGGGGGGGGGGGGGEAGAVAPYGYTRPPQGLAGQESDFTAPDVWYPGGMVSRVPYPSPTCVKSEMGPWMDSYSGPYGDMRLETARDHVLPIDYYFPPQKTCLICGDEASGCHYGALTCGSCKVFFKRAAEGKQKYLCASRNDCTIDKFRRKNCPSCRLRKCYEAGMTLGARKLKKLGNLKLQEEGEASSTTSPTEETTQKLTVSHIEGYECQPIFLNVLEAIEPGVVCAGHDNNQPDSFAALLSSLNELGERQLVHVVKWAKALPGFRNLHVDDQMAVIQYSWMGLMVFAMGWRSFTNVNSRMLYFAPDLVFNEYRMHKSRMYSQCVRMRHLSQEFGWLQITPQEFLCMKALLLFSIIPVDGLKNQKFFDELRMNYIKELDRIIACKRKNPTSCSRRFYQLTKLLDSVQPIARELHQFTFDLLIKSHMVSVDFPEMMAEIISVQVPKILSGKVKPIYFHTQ

SMILES strings stand for the structures. Where “and” joins values, the source holds several entries; their conditions need not be identical. Identical values can stand only once. Values without a mark were called inactive. Records with an inconclusive call do not appear. Calls of active or inactive are those of the source. Unless noted, the call rests on the fitted dose curve.
On the % scale 0 is the no-effect control and ±100 the full control effect.

Estrogen receptor (Homo sapiens), sequence (P03372 whole entry, looked up): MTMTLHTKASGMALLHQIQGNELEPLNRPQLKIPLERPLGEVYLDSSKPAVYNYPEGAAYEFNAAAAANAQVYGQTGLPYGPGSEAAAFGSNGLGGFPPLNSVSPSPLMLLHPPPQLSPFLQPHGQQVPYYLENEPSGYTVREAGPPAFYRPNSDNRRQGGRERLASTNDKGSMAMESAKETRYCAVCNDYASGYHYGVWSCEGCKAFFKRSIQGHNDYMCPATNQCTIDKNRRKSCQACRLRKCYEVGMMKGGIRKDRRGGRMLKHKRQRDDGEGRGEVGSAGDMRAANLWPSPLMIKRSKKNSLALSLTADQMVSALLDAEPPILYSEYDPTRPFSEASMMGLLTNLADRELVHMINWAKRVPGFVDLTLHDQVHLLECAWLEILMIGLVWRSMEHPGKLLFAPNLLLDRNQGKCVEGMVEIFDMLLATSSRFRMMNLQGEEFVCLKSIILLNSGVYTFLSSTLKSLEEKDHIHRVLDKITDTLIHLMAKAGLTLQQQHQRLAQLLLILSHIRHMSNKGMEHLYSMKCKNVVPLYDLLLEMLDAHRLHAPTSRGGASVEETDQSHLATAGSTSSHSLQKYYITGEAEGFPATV
Estrogen receptor beta (Homo sapiens), sequence (Q92731 whole entry, looked up): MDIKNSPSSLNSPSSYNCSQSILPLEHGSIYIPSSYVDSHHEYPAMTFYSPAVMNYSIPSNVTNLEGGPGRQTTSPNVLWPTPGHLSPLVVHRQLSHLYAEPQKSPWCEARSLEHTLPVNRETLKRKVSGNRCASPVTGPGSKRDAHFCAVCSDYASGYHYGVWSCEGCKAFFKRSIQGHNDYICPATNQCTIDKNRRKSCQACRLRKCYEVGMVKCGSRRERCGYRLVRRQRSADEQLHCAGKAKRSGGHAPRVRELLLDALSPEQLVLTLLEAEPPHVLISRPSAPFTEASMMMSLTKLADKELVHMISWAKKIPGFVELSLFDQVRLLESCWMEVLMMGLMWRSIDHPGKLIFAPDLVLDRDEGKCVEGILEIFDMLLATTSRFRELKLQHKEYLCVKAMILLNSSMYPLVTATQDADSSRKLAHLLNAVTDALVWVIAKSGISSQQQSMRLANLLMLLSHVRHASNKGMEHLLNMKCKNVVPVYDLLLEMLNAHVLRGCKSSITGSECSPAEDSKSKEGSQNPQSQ

In the case of `CC(C)c1nnc2ccc(-c3ocnc3-c3cc(F)ccc3F)cn12`, in assay [1], the Potency is 1.09 µM (active). Moreover, the Potency entry in [2], in assay [3], in assay [4], in assay [5] and in assay [6] was “inactive” in each case. In [7], the compound was called inactive.
On to `CCOC(=O)CC(=O)C(=O)OCC`, for which the Potency result in assay [1], in [2] and in assay [6] was “inactive” each time. The Potency is 48.6 µM (active) in assay [8], 8.63 µM (active) in [4] and 1.54 µM (active) in assay [9].
On to `O=C1OCCN1/N=C/c1ccc([N+](=O)[O-])o1`, for which the Potency result in [3], in [4], in assay [5] and in assay [6] was “inactive” in each case. For the same compound, the outcome in assay [7] was inactive.
Consider `CC1=C(C=O)C(C)(C)CCC1`, for which the Potency entry in assay [1], in [8], in assay [3], in assay [4], in [5] and in assay [6] was “inactive” each time. In addition, the outcome in assay [7] was inactive.
Turning to `COCc1c(C(C)C)nc(C(C)C)c(/C=C/[C@@H](O)C[C@@H](O)CC(=O)O)c1-c1ccc(F)cc1`, the Potency result in assay [3], in assay [9] and in [6] was “inactive” in each case. Besides, the Potency in [4] is 298 nM (active) and 1.08 µM (active).
With `O=C(CCC1CCN(Cc2ccccc2)CC1)c1ccc2c(c1)NCCCC2`, the Potency is 10.6 µM (active) in assay [1] and 29.8 µM (active) in assay [3]. Further, the Potency result in assay [2], in assay [8], in assay [9], in assay [5] and in assay [6] was “inactive” in each case. Further, the outcome in assay [7] was inactive.
`CCC(C)(C)C1CCC(O)CC1` (stereo not given): the Potency entry in assay [1], in assay [3], in assay [4], in [5] and in [6] was “inactive” in each case. Further, in assay [7], the compound was called inactive.
For `CCCCCCCCCOC(C)=O`, the Potency result in assay [1], in assay [2], in assay [8], in [3], in assay [5] and in assay [6] was “inactive” throughout. The outcome in assay [7] was inactive.
Take `OCCSc1ccccc1`: the Potency entry in assay [1], in [3] and in [6] was “inactive” in each case. In [4], the Potency was 19.3 µM (active). Further, the outcome in [7] was inactive.
`c1ccc(COCc2ccccc2)cc1`: the Potency result in [1], in [3], in assay [4], in assay [5] and in [6] was “inactive” throughout. Further, the compound was classed as inactive in assay [7].
With `CC(CCO)CCc1ccccc1` (stereo not given), the Potency entry in [1], in [2], in assay [3], in assay [4], in assay [5] and in [6] was “inactive” each time. Also, the result in assay [7] was inactive.
For `CO[C@@]12[C@H](COC(N)=O)C3=C(C(=O)C(C)=C(N)C3=O)N1C[C@@H]1N[C@@H]12`, the results for the Potency in assay [1] and in [8] were 0.298 µM (active) and 18.8 µM (active), respectively. Also, the Potency entry in assay [2], in assay [3], in assay [4] and in [5] was “inactive” in each case.
On to `O=C(O)c1cccnc1C(=O)O`, for which the Potency result in [1], in [3], in [4], in assay [5] and in assay [6] was “inactive” each time. In addition, in [7], the result was inactive.
On to `CCCCCCCCCCCCCCCCBr`, for which the activity change, negative = inhibition in assay [1] is 18.7% [at 19 µM]. The results for the activation in assay [2] and in assay [6] were 0.819% [at 19 µM] and -0.645% [at 19 µM], respectively. The activity change, negative = cytotoxicity in [3] was 1.54% [at 19 µM]; in assay [4] it was 2.84% [at 19 µM]; in assay [5], -0.0957% [at 19 µM]. In addition, the cAMP activity change in [7] was -0.461% [at 18.9 µM].
For the compound `CC(C)(C)CC(C)(C)c1ccc(OCCO)cc1`, the Potency in [1] is 15.3 µM (active); in [8], 43 µM (active); in [3], 30.5 µM (active). For the same compound, the Potency entry in assay [9] and in [6] was “inactive” in each case.
With `CC(Cl)C(Cl)Cl` (stereo not given), the Potency entry in assay [2], in assay [3], in [4], in assay [5] and in [6] was “inactive” each time.
Turning to `CCC(=O)Oc1ccc(/C(CC)=C(\CC)c2ccc(OC(=O)CC)cc2)cc1`, the Potency in assay [1] was 24.3 µM (active); in assay [2], 0.0017 µM (active); in assay [6], 0.0054 µM (active). The Potency entry in assay [3] and in assay [5] was “inactive” in each case.
Regarding `CCOCCn1c(C2CCN(CCc3ccc(C(C)(C)C(=O)O)cc3)CC2)nc2ccccc21`, the Potency result in assay [1], in assay [8], in assay [3], in [9], in [5] and in assay [6] was “inactive” each time. Further, the call in [7] was inactive.
Turning to `CCOC(=N)CC(=O)OCC`, the Potency result in assay [2], in assay [3] and in [6] was “inactive” in each case. In addition, the compound was classed as inactive in assay [7].
Turning to `CC1CC(O)CC(C)(C)C1` (stereo not given), the Potency result in assay [8], in assay [3], in assay [4] and in assay [5] was “inactive” in each case. The result in [7] was inactive.
Turning to `CC[C@@H]([C@H](C)O)n1ncn(-c2ccc(N3CCN(c4ccc(OC[C@@H]5CO[C@@](Cn6cncn6)(c6ccc(F)cc6F)C5)cc4)CC3)cc2)c1=O`, the Potency was 0.188 µM (active) in [1], 11.9 µM (active) in assay [3], 4.22 µM (active) in [4] and 9.44 µM (active) in [5]. Further, the Potency result in assay [2] is “inactive”. In addition, the compound was called inactive in [7].
In the case of `CO[Si](C)(OC)OC`, the Potency entry in [8], in assay [3], in assay [4], in assay [5] and in assay [6] was “inactive” in each case. In addition, the call in assay [7] was inactive.
With `Cc1cnc(C)c(C)n1`, the Potency result in [3] was “inactive”. Further, the call in assay [7] was inactive.
Regarding `O=C(O)c1ccc(CO)o1`, the Potency entry in assay [2], in assay [8], in assay [3] and in [5] was “inactive” each time. The result in assay [7] was inactive.
Consider `O=[N+]([O-])c1cccc(S(=O)(=O)NCCNS(=O)(=O)c2cccc([N+](=O)[O-])c2)c1`, for which the Potency result in assay [1], in assay [3], in assay [4], in assay [9], in assay [5] and in assay [6] was “inactive” in each case.
For `CCCCCCCCCCCCCCC[C@H](O)[C@@H](N)CO`, the Potency result in [1], in assay [2], in [8], in assay [3], in assay [4] and in assay [9] was “inactive” each time. The Potency result in assay [5] and in [6] was “inactive” in each case. Also, the call in assay [7] was inactive.
As for `CCCCN(CCCC)CCCOC(=O)c1ccc(N)cc1`, the Potency result in assay [1], in assay [2], in [8], in assay [3] and in assay [5] was “inactive” throughout. Further, in assay [7], the compound was called inactive.
For the compound `O=C(O)C(Cc1cc(I)c(O)c(I)c1)c1ccccc1` (stereo not given), the Potency result in assay [1], in assay [2], in [8], in assay [3], in assay [4] and in [5] was “inactive” each time. Further, in [6], the Potency result is “inactive”.
With `CNC(=S)NC`, the Potency result in assay [3], in assay [9] and in assay [6] was “inactive” each time. Moreover, in assay [4], the Potency is 13.7 µM (active). Moreover, the compound was classed as inactive in [7].
